Laboratory results taken from paper PMC13494018.

B1: d6r1_design_ppi_1193_dldesign_0_cycle0_af2pred (protein)
chain: EEERQQLLAEAEALFARANALLPAAAAAGSEATALVVESLEYASKAARLAREGGDLEEAQKLLEKAKKYLAEAEKLIAA
B2: d6r1_design_ppi_785_dldesign_0_cycle1_af2pred (protein)
chain: AAAASAAQTATITRAAVASGNTFDAARAGAEMLHYQDPAVGEEVAKTVEEAKKLSPEEAKAAILAKFDAIAARYA
B3: d6r1_design_ppi_807_dldesign_0_cycle1_af2pred (protein)
chain: AQAKRVSLAAALALLNSAIDAAADPKSAAALAEQAADLLESTGEAAPLGKKAKEAAKLLLEDPEKGKALAKEVAKKAAELLAKT
B4: d6r1_design_ppi_1061_dldesign_0_cycle1_af2pred (protein)
chain: AAAALAAAAAIAATLLAAGKAGDAATAAAALYGAALVLALADPAYAEVYDAVARAVSPAARAAGGAAAIALLAAAQA
B5: d6r1_design_ppi_1117_dldesign_0_cycle0_af2pred (protein)
chain: SQQQTQQAQQQAQATIAQTQAARDELKKLAADPEARAAAESAAQQLAVAQDLNASGTLVGAQAALAMAQQALAVATATLAKAKAA
B6: d6r1_design_ppi_719_dldesign_0_cycle0_af2pred (protein)
chain: AAAAAAEAARQASAEKAKQLGLDLAEDARRLTEAGGSPAAVQAALNSAEAVARNLAAMGEVGKPFAEEVLKAAEEARKLAA
B7: d6r1_design_ppi_973_dldesign_0_cycle1_af2pred (protein)
chain: EQKKAAEEAAKAIKEAAKKAKELGDEATANGLQAIATALKNAVEAGDYKAAAELAKIGAAQAATLPELAPLAKKIEKLAKKIEE
B8: d6r1_design_ppi_848_dldesign_0_cycle1_af2pred (protein)
chain: AAGEKALEILKKTAQALLKNAPLLTAEAAAKLAKVIIDAAWAAAKKIGPEAEKVAKEVKALAKEAVAAAAAAAKARAA
B9: d6r1_design_ppi_833_dldesign_0_cycle0_af2pred (protein)
chain: MTPMSAAVAAAEEAIAAATAADPERGGRIAQEAFRGLAQATAIYVTQGKAAGDAAAEELRKRFEAEKAKVEAEAA
B10: d6r1_design_ppi_911_dldesign_0_cycle1_af2pred (protein)
chain: GAAERTGRALANTAVAFAKSGSEEEAVAFATQMAEQIAALPGAEAAVARMAEELAKVLSPEAAAKVREAAAAILAKAAA
B11: d6r1_design_ppi_658_dldesign_0_cycle1_af2pred (protein)
chain: LEEELEKAKNEAKLLLAEAAATLLATDAKGQKAAQLLAAAIAYLDTDPEQALKDAKEALKLVPDSEKVKKALEATEKALELKKKI
B12: d6r1_design_ppi_617_dldesign_0_cycle1_af2pred (protein)
chain: AAAQAQQLMNEALALLFEAARKAPDPSEILRAASKAAQGHLSGSLAEEALAYIREVAEKYPEVAELINEAAELYAQAAKL
B13: d6r1_design_ppi_1169_dldesign_0_cycle1_af2pred (protein)
chain: ELEEEVERAVEEAREAAERAREAGKANPALAPQLEAVVRFLETAAEYARESGEEGTEALKEAVEAARGMAEAALAA
B14: d6r1_design_ppi_1088_dldesign_0_cycle1_af2pred (protein)
chain: GQAGTAKALINMARIGAKLGEEAYEVLKTIFETLANMIADPAWAEGGRAAREAIYAITMEIDPELAKRVLEEVE
B15: d6r1_design_ppi_759_dldesign_0_cycle0_af2pred (protein)
chain: MAKVEQLLNNAKAYAGAAENAARTHSENPELQKLAKEAKEYYEKAEKAYKEGKLKEAEEYAKKAIEKAAEAFSLLQ
B16: d6r1_design_ppi_759_dldesign_0_cycle1_af2pred (protein)
chain: AAETERALRNAKAYATAAEHAAKAHPESPELKKLAAEAKAYYKKAAAAYAAGKKEEALKYAQKAIEKAAEAFSLLS
B17: d6r1_design_ppi_1043_dldesign_0_cycle1_af2pred (protein)
chain: AQASIQRGAQAANALMAAAAGYYAKKYKGPLGEKAKAAADQAAALAAQSAANPATAQANAQQASALLDELLKEVKAYEE
B18: d6r1_design_ppi_801_dldesign_0_cycle0_af2pred (protein)
chain: AALAALTAEANARANAILGRAFAEALARTRAGESPAPVFAAAAAELRRLGEESNPEGRAIADSGIALLQAAA
B19: d8r1_design_ppi_530_dldesign_0_cycle0_af2pred (protein)
chain: AAALAAALAAAAEAAAAAEAEAVAAAVSETVAAAARAAIKSFESGANKELAKQAMAAASAAGAAMKAGDTAAAQQYAAQTQALVAQIA
B20: d6r1_design_ppi_829_dldesign_0_cycle0_af2pred (protein)
chain: EEAKKKAEELIAEVKAYADAAAAAAAAAGAARGAAAAALAAAAIAGIKNIAKAAEEEIKEAAEDPEKQKEIAERAKENIDKILAVALG
B21: d6r1_design_ppi_1068_dldesign_0_cycle0_af2pred (protein)
chain: MAAELTAKAQEAVERAAAAEAAGLKEAATLYLKAAAYYHAGAVNPATAAENAAKGEEYLAQAEALEKAAA
B22: d6r1_design_ppi_812_dldesign_0_cycle0_af2pred (protein)
chain: SAELAERLRRISELFRKAIESGVEEAKRYVEEAAREFARLSGDEERGRELAREAKEAVELGEEGKEAVRAVAQRMLLYGAQAA
B23: d6r1_design_ppi_1105_dldesign_0_cycle1_af2pred (protein)
chain: AEKERLKEAAKRSAEKARELAKAGYALGAKAAILAAVRAAKEAGDAELVKEVLEVAKEAAKHPEVKPALEEAKKALEEVKK
B24: d6r1_design_ppi_1193_dldesign_0_cycle1_af2pred (protein)
chain: MEELKKLKEEAEKLFQKARDIMPQAVKAGNEAVSKVVEAQKYATEAAKLAKEGGDLEEAKKKYEKAKKYYEEALKLIAA
B25: d6r1_design_ppi_1013_dldesign_0_cycle0_af2pred (protein)
chain: SAEVQALLEEARRHIARAQKLLVAGNKEEALKEAEEAKKLAEEAKKLAADDPELAKSAEGLIKLAEAVIESAKA
B26: d6r1_design_ppi_1068_dldesign_0_cycle1_af2pred (protein)
chain: APAVLLAQAQKSAELALKALELGYNEAAVLFLQAASYFFAGAVNPATAATYAAKGVELIEKGLALLKAAS
B27: d6r1_design_ppi_821_dldesign_0_cycle1_af2pred (protein)
chain: AAAQARAEARALNERARALLAAAPVGRAAEAEALATRALGLALAHREAFSNAEMTDILRTLARAAGAARQQAA
B28: d6r1_design_ppi_887_dldesign_0_cycle1_af2pred (protein)
chain: AAVEEATAKAKELREKATKLALEGIRTGNQELVEKAKEKAEKAKELGESSNEEAKEYAKVALAVAEMAKAAL
B29: d6r1_design_ppi_848_dldesign_0_cycle0_af2pred (protein)
chain: AAAETGLKILEATVQALLKNASKYSAEAVKKLSEVLKASAEAEAKAGGEKLKERAKEIKKLAEEAEKKAKEAAKAKAE
B30: d6r1_design_ppi_1028_dldesign_0_cycle0_af2pred (protein)
chain: AAAIAATKAELAKGKALLAKAKAAPAAAWNEALAAELRAAANALNRAATALLAAGGDTALAVEATETAVELLKAAGEINRA
B31: d6r1_design_ppi_1056_dldesign_0_cycle0_af2pred (protein)
chain: AAAAAAAAQAETDALADEARELAAKAAEKIDPEKGALLKELTDYYAAKARSGTDEAGRTGLRALLSAARNIVS
B32: d6r1_design_ppi_695_dldesign_0_cycle1_af2pred (protein)
chain: EAAARQAAINAAALAVAKAVVDKAFADQSPAVVAGAKTMVTMIVNLYADPAKRPQAEALAENSHPAVREAVDAGLAAAAALAAA
B33: d6r1_design_ppi_699_dldesign_0_cycle1_af2pred (protein)
chain: EEEAKEKIREAAKEAAAAAKAQDPAHAPLIEAAAKEIAEAAEKGLVEAQEKANALARAHPEAAQHFSLIFAFAAQAYAEAR
B34: d6r1_design_ppi_761_dldesign_0_cycle0_af2pred (protein)
chain: AEEKERLKELAKFAKEALKKVEELRAAIKANADDPAAVAAARDAMIALAKEAAEKDAEVGNAVMIALGDPEKGVEKLKEVTEKLEKAA
B35: d6r1_design_ppi_900_dldesign_0_cycle1_af2pred (protein)
chain: GEEAAREAEELERRAEELEELARRARELSAEELTEAALEAVRLANRAHALMTAGAPPEVAARLQEVAARALEAAERLSREAREKRA
B36: d6r1_design_ppi_1033_dldesign_0_cycle1_af2pred (protein)
chain: AAEEEAKNAQVRQLAAQAFSYNLLADAAKQLAAAKGPEYEAKAKEYQAKAAAYKAEAEALNPEVFAAALAEVQAKYDAAL
B37: d6r1_design_ppi_1153_dldesign_0_cycle0_af2pred (protein)
chain: TEAAAALLRKTIAALERRVERAPEMSLEEAKALAESAKVLLEAGKAVPEVAAAAEELYKRAEEVAKKKAEEAAA
B38: d6r1_design_ppi_1146_dldesign_0_cycle1_af2pred (protein)
chain: AEEEAAKLKAQADGLDTIATALIEQAKTGDAAVARGAAAAAVSLAKKAAELYKRAAKLAGDEKFGKEQAKKQKAKAKEAKEVAEKKAA

Target: CD276, Q5ZPR3
Sequence (Q5ZPR3 whole entry): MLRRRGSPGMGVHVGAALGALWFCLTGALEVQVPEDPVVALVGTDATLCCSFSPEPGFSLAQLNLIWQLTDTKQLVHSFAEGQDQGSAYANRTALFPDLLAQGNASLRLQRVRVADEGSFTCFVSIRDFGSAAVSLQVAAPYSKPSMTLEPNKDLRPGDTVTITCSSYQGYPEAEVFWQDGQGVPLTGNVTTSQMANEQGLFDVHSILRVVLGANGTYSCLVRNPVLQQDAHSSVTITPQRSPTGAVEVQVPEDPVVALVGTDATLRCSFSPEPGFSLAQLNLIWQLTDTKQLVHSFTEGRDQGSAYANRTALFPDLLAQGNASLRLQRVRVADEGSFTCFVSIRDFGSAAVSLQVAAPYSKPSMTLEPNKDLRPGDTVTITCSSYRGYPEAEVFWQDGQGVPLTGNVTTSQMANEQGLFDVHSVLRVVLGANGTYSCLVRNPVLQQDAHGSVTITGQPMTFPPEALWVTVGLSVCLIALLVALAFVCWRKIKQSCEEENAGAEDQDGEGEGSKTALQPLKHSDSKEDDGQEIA

Binding in a display sort, active:
B30 binds

Binding in a display sort, inactive:
B1 not found, B2 not found, B3 not found, B4 not found, B5 not found, B6 not found, B7 not found, B8 not found, B9 not found, B10 not found, B11 not found, B12 not found, B13 not found, B14 not found, B15 not found, B16 not found, B17 not found, B18 not found, B20 not found, B21 not found, B22 not found, B23 not found, B24 not found, B25 not found, B26 not found, B27 not found, B28 not found, B29 not found, B31 not found, B32 not found, B33 not found, B34 not found, B35 not found, B36 not found, B37 not found, B38 not found

Target: PDL1, Q9NZQ7
Sequence (Q9NZQ7 whole entry): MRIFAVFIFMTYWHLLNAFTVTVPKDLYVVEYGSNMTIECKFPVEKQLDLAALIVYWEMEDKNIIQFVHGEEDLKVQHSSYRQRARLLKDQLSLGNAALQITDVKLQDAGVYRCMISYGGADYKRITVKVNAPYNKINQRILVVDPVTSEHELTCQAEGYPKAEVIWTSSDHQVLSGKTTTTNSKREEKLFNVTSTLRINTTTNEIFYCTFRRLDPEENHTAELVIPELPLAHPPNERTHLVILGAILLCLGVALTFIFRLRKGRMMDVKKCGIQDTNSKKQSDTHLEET

Binding in a display sort, inactive:
B19 not found
